# Hits are enriched below; roughly 1% of the tested compounds scored in any of these assays.
# L3MBTL1 block: qHTS Assay for the Inhibitors of L3MBTL1. Lethal(3)malignant brain tumor-like protein 1 (Homo sapiens), Q9Y468. 230,000 compounds, 0.66% hits. AlphaScreen L3MBTL1–H3K9me1 peptide binding. Potency, µM (highest dose often 57.1 µM), hits mostly inhibitors; note: nearly all actives have a fitted effect of over 60% in size
#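 Displacement of a biotinylated histone H3(1-15) peptide monomethylated at Lys9 (75 nM) from L3MBTL1 (50 nM) was measured by AlphaScreen after a 30 min room-temperature compound incubation; cefsulodin titration served as intraplate control.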
# RECQ1 inh-1: qHTS Assay for Inhibitors of RecQ-Like Dna Helicase 1 (RECQ1). ATP-dependent DNA helicase Q1 (Homo sapiens), P46063. RECQ1 DNA unwinding, red fluorescence kinetic read. Potency, µM (doses to about 57.3 µM), usual class: inhibitors. 240,000 compounds, 0.54% hits. AID 2549, 2010; note: nearly all actives have a fitted effect of over 30% in size
#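 50 nM RECQ1T1 preincubated 15 min with compound in Tris pH 8.0 buffer with MgCl2, DTT, Tween-20 and 2.5 ug/ml poly(dI-dC); started with 200 nM TAMRA/BHQ-2 forked duplex and 2 mM ATP. Unwinding read as fluorescence (525/598 nm), two reads 2 h apart.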
# APE1 inh: qHTS Assay for Inhibitors of the Human Apurinic/apyrimidinic Endonuclease 1 (APE1). recombinant APE1, TAMRA/BHQ-2 abasic DNA cleavage fluorescence. 350,000 compounds, 0.35% hits. DNA repair nuclease/redox regulator APEX1 (Homo sapiens), P27695. AID 2517, 2012. Potency, µM (highest dose often 65.8 µM), most hits filed as inhibitors; note: nearly all actives have a fitted effect of over 55% in size
# Target sequence (P27695 whole entry, looked up): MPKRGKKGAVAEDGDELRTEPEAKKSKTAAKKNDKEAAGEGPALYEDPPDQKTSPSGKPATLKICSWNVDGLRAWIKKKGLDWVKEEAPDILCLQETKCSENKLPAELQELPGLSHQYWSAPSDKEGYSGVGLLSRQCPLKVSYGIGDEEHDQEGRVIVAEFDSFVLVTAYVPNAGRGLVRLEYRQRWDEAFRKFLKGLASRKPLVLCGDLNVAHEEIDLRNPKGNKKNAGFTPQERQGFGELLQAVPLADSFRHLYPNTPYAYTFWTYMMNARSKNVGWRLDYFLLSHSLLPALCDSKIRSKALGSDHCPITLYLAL
#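 Compound pre-exposure to 0.75 nM APE1, 15 min at ambient temperature. Reaction initiated with 50 nM TAMRA/BHQ-2 THF substrate, read immediately in kinetic mode, 525 nm excitation, 598 nm emission.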
# BLM inh: qHTS Assay for Inhibitors of Bloom's syndrome helicase (BLM) | RecQ-like DNA helicase BLM (Homo sapiens), P54132 | recombinant BLM DNA unwinding, fluorescence dequenching | Potency, µM (series often up to 56.1 µM), actives largely listed as inhibitors | 350,000 compounds, 0.2% hits; note: nearly all actives have a fitted effect of over 35% in size
# FEN1 inhibitor: qHTS Assay for the Inhibitors of Human Flap endonuclease 1 (FEN1). Recombinant FEN1 flap cleavage, fluorescence, 15 min. Potency, µM (top dose mostly 114 µM), most hits filed as inhibitors. 390,000 compounds, 0.35% hits. AID 588795, 2011; note: nearly all actives have a fitted effect of over 65% in size
# Target sequence (P39748 whole entry, looked up): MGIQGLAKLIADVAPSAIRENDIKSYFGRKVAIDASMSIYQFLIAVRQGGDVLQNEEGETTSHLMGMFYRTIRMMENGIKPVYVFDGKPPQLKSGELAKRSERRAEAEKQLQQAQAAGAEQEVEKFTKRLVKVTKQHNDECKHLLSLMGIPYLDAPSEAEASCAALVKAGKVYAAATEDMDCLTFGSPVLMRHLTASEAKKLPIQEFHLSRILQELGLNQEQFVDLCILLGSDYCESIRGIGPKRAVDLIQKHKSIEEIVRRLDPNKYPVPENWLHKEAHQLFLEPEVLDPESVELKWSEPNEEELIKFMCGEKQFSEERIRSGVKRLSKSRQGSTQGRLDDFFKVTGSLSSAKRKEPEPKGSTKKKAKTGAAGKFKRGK
#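 Concentration–response screening of FEN1 (10 nM): 15 min compound preincubation at room temperature, reaction started with 50 nM substrate and read at 0 and 15 min. Corrected, normalized data were fitted by a four-parameter Hill equation.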
# WRN helicase inh: qHTS for Inhibitors of WRN Helicase. Bifunctional 3'-5' exonuclease/ATP-dependent helicase WRN (Homo sapiens), Q14191. WRN helicase unwinding, fluorescent forked duplex, kinetic. Potency, µM (doses to about 114 µM), hits mostly inhibitors. 360,000 compounds, 0.46% hits. AID 651768, 2012; note: nearly all actives have a fitted effect of over 55% in size
#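 Primary qHTS, 1536-well format. 20 nM WRN + compound, 15 min RT; start with 100 nM forked fluorophore/quencher duplex, 2 mM ATP (final); kinetic read ex 525/em 598 nm.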
# RECQ1 inh conf: Confirmation qHTS Assay for Inhibitors of RecQ-Like Dna Helicase 1 (RECQ1); shares compounds with RECQ1 inh-1; RECQ1 helicase DNA unwinding, fluorescence; Potency, µM (series often up to 229 µM), actives largely listed as inhibitors; 610 compounds, 28% hits; AID 2708, 2010; note: nearly all actives have a fitted effect of over 45% in size
# ADP FP counter: Counterscreen for RECQ1 Inhibitors: ADP Fluorescence Polarization Displacement Assay. ADP fluorescence polarization displacement counterscreen. shares compounds with RECQ1 inh-1. 530 compounds, 27% hits. Potency, µM (doses to about 228 µM), hits mostly inhibitors; note: nearly all actives have a fitted effect of over 45% in size
# RECQ1 inh-2: Confirmation qHTS Assay for Inhibitors of RecQ-Like Dna Helicase 1 (RECQ1) - Round 2 Cherry Picks. shares compounds with RECQ1 inh-1. recombinant RECQ1 DNA unwinding, red fluorescence. Potency, µM (top dose mostly 119 µM), most hits filed as inhibitors. 1,100 compounds, 15% hits. AID 504841, 2011; note: nearly all actives have a fitted effect of over 50% in size
# Numbers stand for hits; . = inactive; ? = inconclusive; / = not tested or not shown; ! = a repeat was not active; [ ] = dose if it differs, or a comment. Calls come from the whole dose curve; as a rule, active = well fitted curve in the direction sought with a large enough effect; inconclusive = small, poorly fitted or top-dose-only effect, or another doubt; inactive = no such curve, though single readings can be large; an effect the other way counts as inactive or inconclusive.
SMILES,L3MBTL1 block,RECQ1 inh-1,APE1 inh,BLM inh,FEN1 inhibitor,WRN helicase inh,RECQ1 inh-2,others
CCCCC(CC)C(=O)Nc1cc(C(=O)NCCC)ccc1N1CCC2(CC1)CC(c1cccc(Br)c1)=NO2 (stereo not given),.,/,.,/,.,.,/,
C/C(=N\N=C(c1ccccc1)c1ccccc1)c1cccs1,.,18µM,.,.,.,.,/,RECQ1 inh conf=.;ADP FP counter=.
O=C1c2cccc3c2C2(O)c4c1cccc4C(=O)c1cccc(c12)C3=O,/,/,/,/,/,.,/,
CCCNC(=O)C1(C)CCCN(C(=O)COc2ccc(C(C)(C)C)cc2)C1 (stereo not given),/,/,/,/,/,.,/,
Cc1nc2cnc(N3CCOCC3)nc2n(Cc2ccc(F)cc2)c1=O,/,0.631µM,.,.,/,/,.,
O=C(CN1CCN(S(=O)(=O)c2ccc(F)cc2)CC1)c1ccc(O)c(O)c1,/,39.8µM,3.98µM,.,.,.,.,
O=C(/C=C/c1ccccc1F)c1ccoc1,.,0.14µM,.,.,.,.,.,RECQ1 inh conf=.;ADP FP counter=.
C=CCN1C(=O)CS/C1=C(\C#N)S(=O)(=O)c1ccc(C)cc1,/,20µM,.,.,.,?,?,
CC/C(=N\Nc1ccnc2cc(Cl)ccc12)c1ccc(O)cc1,/,/,.,.,.,.,/,
CCc1cc2c(=O)c(-c3ccc4c(c3)OCCO4)coc2c(CN2CCCCC2C)c1O (stereo not given),.,?,.,.,.,.,.,
COc1ccc(-c2nc3ccc(NC(=O)COC(C)=O)cc3c(=O)n2Cc2ccccc2)cc1COc1ccc(NC(C)=O)cc1,/,/,/,/,.,/,/,
Cc1ccc([N+](=O)[O-])cc1S(=O)(=O)Nc1ccc(C(=O)N2CCN(C(=O)c3ccco3)CC2)cc1,.,/,.,/,.,.[11.6 µM],/,
CC(=O)OCc1ccco1,/,.,.,/,/,/,/,
CCNc1ncc2nc(-c3cc(F)cc(F)c3)c(=O)n(CCc3ccccc3)c2n1,/,?,?,.,/,/,15.8µM,
COc1ccc(C2=Nn3c(nnc3-c3ccccc3C(F)(F)F)SC2)cc1OC,/,/,.,/,/,/,/,
Cc1cccc(C)c1-n1c(SCC(=O)Nc2ccc(F)cc2)nnc1-c1cccc([S+](=O)([O-])N2CCCC2)c1,/,/,.,/,/,/,/,
NCCCCCCCCCCNCCCN,/,.,.,.,/,/,/,
CCOC(=O)c1cc2c(=O)n3ccccc3nc2n(Cc2ccco2)c1=NC(=O)c1ccc(OC)cc1,?,?,.,?,79µM!,.,.,
O=[N+]([O-])c1ccc(C=Nc2ccc(Cl)c([N+](=O)[O-])c2)s1,?,?,?,.,/,/,/,
CCCC[C@]12Cc3cc(C#N)ccc3C(O1)c1c(cc(C)n(-c3ccccc3)c1=O)O2,/,/,.[12.4 µM],.[12.4 µM],/,/,/,
O=C(O)C1Cc2ccccc2CN1C(=O)CSc1nnc2ccccn12 (stereo not given),/,.,.,.,.,.,/,RECQ1 inh conf=.;ADP FP counter=?
Cc1ccc2c(c1)c1c3n2CCN(C(=O)c2cccc(C(F)(F)F)c2)C3CCC1 (stereo not given),/,/,/,.,.,/,/,
O=C1NC(=S)S/C1=C1\Sc2ccccc2N1CCCS(=O)(=O)O,.,.,.,.,.,.,/,
CCCN1C(=O)/C(=C/c2ccco2)SC1=Nc1ccc(OC)cc1,?,25.1µM,?,.,.,.,.,
COc1ccc(N2C(=O)CSC23C(=O)N(CC(=O)NCCc2ccccc2)c2ccccc23)cc1 (stereo not given),/,/,/,.,.,/,/,
SMILES,L3MBTL1 block,RECQ1 inh-1,APE1 inh,BLM inh,FEN1 inhibitor,WRN helicase inh,RECQ1 inh-2,others
NC1=CC(=O)c2cccc3cccc1c23,.,.,.,.,/,/,/,
NC(=O)C1CCN(c2nc(-c3ccc4c(c3)OCO4)cs2)CC1,/,/,.,/,/,/,/,
COc1ccc(CNc2cccnc2)c(OC)c1OC,/,/,/,/,.,.,/,
CC(C)(C)c1ccc(C(=O)N2CCC2(C)C(=O)Nc2ccc3nc[nH]c3c2)cc1 (stereo not given),/,/,/,/,/,.,/,
CCn1c(SCC(=O)c2ccc(O)c(O)c2)nnc1-c1ccc(C)cc1,?,10µM,?,.,.,13µM,?,RECQ1 inh conf=?;ADP FP counter=.
Cc1c(N=C2C=C(Br)C(=O)C(Br)=C2)c(=O)n(-c2ccccc2)n1C,/,22.4µM,8.91µM,.,?,.[11.6 µM],/,RECQ1 inh conf=.
CCCN(CCC)C(=O)c1ccc2c(=O)n(Cc3ccco3)c(=S)[nH]c2c1,.,?,?,?,.,.,.,
COc1ccc(-n2c(N)c(C(=O)NCC3CCCO3)c3nc4ccccc4nc32)c(OC)c1 (stereo not given),.,?,?,.,.,.,.,
COc1ccc(Cl)cc1NC(=O)CSc1nc2[nH]ncc2c(=O)[nH]1,/,/,/,/,/,.,/,
CCC(C(=O)N1CCN(c2cccc(Cl)c2)CC1)c1ccccc1 (stereo not given),.,25µM,.,.,.,.,.,
CCCCNC(=O)COC(=O)c1c2c(nc3ccccc13)/C(=C/c1cccs1)CC2,?,.,.,.,.,.,/,
